In PubChem BioAssay (NCI):
Compounds without any hit were thinned out: in the full panel of roughly 83,000, 20% have a hit.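 Compound tested at a single concentration for 48 hours in 96-well plates; a percent growth value below 10 was scored as active.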 Values without a mark were called inactive.

system: KM12 colon; assay: NCI-60 one-dose screen, 48 h (100 = growth as untreated, 0 = no growth, -100 = all killed); conditions: 10 µM
Procedure: Growth inhibition of the KM12 human tumor cell line is measured as a screen for anti-cancer activity. Cells are grown in 96 well plates and exposed to the test compound for 48 hours. Compounds are tested at a single concentration, which is 10^-5 M for most compounds. The reported endpoint is percent growth (GI% or GIPRCNT), where numbers from 0 - 100% represent growth inhibition, and numbers from -100% - 0 represent cell death. For example, a value of 40 represents 60% growth inhibition. A value of 0 means no net growth occurred over the course of the experiment. A value of -40 indicates 40% of cells at the beginning of the experiment died by the end of the experiment. A value of -100 means all cells are dead at the end of the experiment.
NCI-60 Human Tumor Cell Lines Screen was performed using the standard one-dose NCI protocol, which is described in more detail at https://dtp.cancer.gov/discovery_development/nci-60/default.htm.
Compounds with GIPRCNT values below 10 were considered active. Activity score was based on GIPRCNT using the following formula: […]
Score is 0 for GIPRCNT values of 100 or above, 50 for GIPRCNT values of 0, and 100 for GIPRCNT values of -100.

| SMILES | growth [%] |
| --- | --- |
| O=[N+]([O-])c1cccc2nsnc12 | 104 |
| CC(=O)Cc1cc(-c2cc(CC(C)=O)[nH]n2)n[nH]1 | 105 |
| COc1cccc(Sc2ccc([N+](=O)[O-])c3no[n+]([O-])c23)c1 | 92.3 |
| CCCCCCCCOC(=O)c1ccccn1 | 103 |
| Cc1cccc([N+](=O)[O-])c1Cl | 104 |
| O=C(O)/C=C/c1ccc2c(c1)CCC2 | 106 |
| O=C(O)CCC(=O)OC(C1CO1)C(OC(=O)CCC(=O)O)C1CO1 (stereo not given) | 101 |
| O=S(=O)(O)c1ccc(O)c2ccccc12 | 102 |
| C/C(=N\O)C1(O)CCCCC1 | 94.6 |
| CN1C(=O)CN2CCc3ccccc3C2c2cc(Cl)ccc21 (stereo not given) | 106 |
| CCOC(=O)c1coc(C(=O)OCC)c1C(=O)OCC | 106 |
| CNC(=O)c1ccccc1CC1(O)c2ccccc2Oc2ccccc21 | 34.5 |
| Cc1ccc(C(=O)N/N=C/c2ccc3c(c2)OCO3)cc1 | 82.1 |
| CCOC(=O)C(CCC(C)C)C(=O)OCC | 104 |
| COCCOCCCl | 107 |
| Cc1nc2ccccc2c2nnc(SCC(=O)N(Cc3ccccc3)c3ccccc3)n12 | 129 |
| c1ccc2c(c1)Sc1ccccc1S2 | 108 |
| Oc1ccc2c(c1)OCC1(O)Cc3cc(O)c(O)cc3C21 (stereo not given) | 96.5 |
| O=C1Cc2ccccc2C(=O)O1 | 115 |
| OCCN1CCOCC1 | 111 |

| SMILES | growth [%] |
| --- | --- |
| CN(C)C(C)(C)CC(C)(C)C | 93.6 |
| CCCCCCCCCCC(C)Br (stereo not given) | 107 |
| c1cc[n+](C2c3ccccc3C([n+]3ccccc3)c3ccccc32)cc1 (stereo not given) | 56.7 |
| COCCCNC(=O)c1nnn2c1nc(N)c1cc(Cl)ccc12 | 50.2 |
| CN(C)c1nc2c([nH]1)c(=O)n(C)c(=O)n2C | 109 |
| O=C(O)CSCSCC(=O)O | 109 |
| CCOC(=O)C/C(C)=N\O | 104 |
| CC(C)=CC(=O)OC(=O)C=C(C)C | 102 |
| S=C1NCc2cncnc2N1 | 106 |
| O=C(NCCNC(=O)c1ccc(Cl)cc1Cl)c1ccc(Cl)cc1Cl | 105 |
| NC(CSC(c1ccccc1)(c1ccccc1)c1ccccc1)C(=O)O (stereo not given) | 22.5 |
| O=C(CC(=O)c1ccccc1O)c1ccccc1 | 92.8 |
| COC(=O)c1ccccc1Br | 94.7 |
| O=C(NCc1ccco1)Nc1c(Cl)cc(Cl)cc1Cl | 104 |
| O=c1cc(-c2ccccc2)nc2cc(-c3ccco3)[nH]n12 | 69.5 |
| C=C[Si](OC(C)=O)(OC(C)=O)OC(C)=O | 104 |
| O=C1N(C[P+](c2ccccc2)(c2ccccc2)c2ccccc2)CCCN1C[P+](c1ccccc1)(c1ccccc1)c1ccccc1 | 111 |
| FC(F)(F)c1ccc2c(c1)N(CCCN1CCN(C3CC3)CC1)c1ccccc1S2 | 59.6 |
| COc1ccc(Oc2c(I)cc(CC(NC(C)=O)C(=O)O)cc2I)cc1 (stereo not given) | 113 |
| CCC(O)CC(CC)CO (stereo not given) | 128 |
